Screening results from PubChem.
Only some compounds are listed: those with a hit (about 3.6% of all), similar ones and a draw of the others.
mHTT CaM bind: inhibitors of human mutant huntingtin-calmodulin interaction; P42858; AlphaScreen His-mHTT/GST-CaM binding, luminescence; inhibition, % at 15 µM; actives 3.6% (n = 190,000); AID 1671202;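 also: 0% = both proteins with DMSO and 100% = one protein alone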
Pf apPOL block: Pf-apPOL DNA polymerase inhibition; Recombinant Pf-apPOL, molecular beacon fluorescence, 1.5 h; inhibition, % at 10 µM; actives 0.25% (n = 210,000); AID 1794808
Active calls of the source: *; . = no result shown. Rule as the data show it: active = inhibition above about 50%; inactive = the rest.

SMILES	mHTT CaM bind	Pf apPOL block
CCOc1ccccc1C1CC(=O)N(C)c2c1c(C)nn2-c1nc(C)cc(C)n1 (centres undefined)	-2	-1
O=S(=O)(Nc1ccc(Nc2ccccc2)c(NS(=O)(=O)c2ccccc2)c1)c1ccccc1	63*	-2
Cc1cccc(NC(=O)N2CCCC2c2cc(C)no2)c1 (centres undefined)	-11	-6
COc1ccc2c(c1)c1c3n2CCNC3CCC1 (centres undefined)	10	13
O=C1C(Nc2ccccc2)=C(NS(=O)(=O)c2ccccc2)C(=O)c2ccccc21	16	0
Cc1ccc(S(=O)(=O)N2CCC(=O)N([C@H](COCc3cccc(C(F)(F)F)c3)Cc3ccccc3)CC2)cc1	6	-4
O=C(NCCCN1CCCCC1)c1ccnc(N2CCNC(c3ccccc3)C2)c1 (centres undefined)	3	-4
Clc1cccc(Cl)c1CNc1ccc2c(c1)OCO2	69*	-3
c1coc(C2=Nc3ccccc3SC(c3ccc4c(c3)OCO4)C2)c1 (centres undefined)	51*	-4
CCOC(=O)c1ccc(Cl)c(N=Cc2cc(Cl)cc(Cl)c2O)c1	.	6
CCC(NC(=O)c1ccccc1NC(=O)c1ccccc1)C(=O)Nc1ccc(OC)cc1 (centres undefined)	4	-14
O=C(Nc1ccc(-c2nc3ncccc3o2)cc1)c1ccc([N+](=O)[O-])cc1	-5	-4
CC1CCc2nn(CC(=O)Nc3ccc(F)cc3)c(=O)cc2C1 (centres undefined)	1	-7
O=C(Cn1cncc(-c2nc(-c3ccccc3)cs2)c1=O)N1CCc2ccccc2C1	-9	-6
O=C1NC(c2ccccc2[N+](=O)[O-])Nc2sc3c(c21)CCCC3 (centres undefined)	58*	0
Cc1ccnc(N2CCCC(C(=O)N3CCN(c4ncccn4)CC3)C2)n1 (centres undefined)	-3	-6
Cc1cc(=O)[nH]c(-n2nc(C)cc2NC(=O)c2snnc2C)n1	-13	-3
CC1=N/C(=C\c2ccc([N+](=O)[O-])cc2)C(=O)N1c1cc(Cl)ccc1Cl	52*	-1
COCCC(=O)N1CCc2c(c(CO)nn2Cc2ccccc2)C1	0	0
CCCCCCN1C[C@@H](n2cc(C3CC3)nn2)[C@H](O)C[C@@H]1c1ccc(Cl)cc1	23	1
CC1(C)CC(C)(c2ccc(Cl)cc2)c2ccccc2N1 (centres undefined)	85*	-10
CCN(C(=O)c1ccccc1[N+](=O)[O-])c1ccccc1C	0	-4
COc1cccc(C2CC(=O)Nc3n[nH]c(-c4ccc(Cl)cc4)c32)c1 (centres undefined)	34	3
COc1cc2c(c([N+](=O)[O-])c1)NC(c1ccc(Br)cc1)C1CC=CC21 (centres undefined)	24	-1
c1ccc(COCC2CCN(Cc3ccccc3)CC2)cc1	-7	-4
SMILES	mHTT CaM bind	Pf apPOL block
OC(COCC1CC2CCC1C2)CN1CCc2ccccc2C1 (centres undefined)	-2	0
C=CCN1C(=O)/C(=C2\SC(N3CC(C)OC(C)C3)=NC2=O)c2cc(Br)ccc21 (centres undefined)	54*	.
COCCNC(=O)N1CCC2(C1)C(=O)N(C)c1ccccc12 (centres undefined)	-9	-1
COc1cc(CN2CCN(C/C=C/c3ccccc3)CC2)c([N+](=O)[O-])cc1OC	82*	-9
O=C(Nc1ccccc1-c1nc2ccccc2s1)c1cc(=O)c2ccccc2o1	3	-1
O=C1[C@H](Cc2ccccc2)NC/C=C\C[C@H](c2ccc(Cl)cc2)N1Cc1ccc(Cl)cc1	99*	-6
O=[N+]([O-])c1ccc(N2CCCC2)cc1N1CCN(Cc2ccccc2)CC1	53*	-4
Cc1ccnc(-n2c(C)ccc2C)c1	.	6
Cc1ccc(C)c(N2CCN(C(=O)c3cccc(-c4nccnc4N(C)C)c3)CC2)c1	44	0
COc1ccc(N2CCN(c3ncc4c(n3)CCN(Cc3ccccc3OC)C4)CC2)cc1	53*	-5
Cc1ccc(-n2nc3c(c2NC(=O)/C=C/c2ccccc2)CSC3)cc1	45	9
O=C(CSc1cn(Cc2ccc(Cl)cc2)c2ccccc12)N1CCOCC1	72*	-3
CCC1=NN(C(=O)c2ccc(Cl)cc2)C(O)(c2ccc(Br)cc2)C1 (centres undefined)	85*	-12
Cc1ccc(CNC(=O)CN2C(=O)CCCc3ccccc32)o1	11	-2
Oc1ccc(N=Cc2cccc(I)c2O)cc1-c1nc2ccccc2o1	23	-3
CCOc1cc(/C=C2/SC(=O)NC2=O)cc([N+](=O)[O-])c1O	28	-2
